The source of these data is PubChem BioAssay.

This experiment is described as follows: anti-His antibody binders, primary screen, artefact control for SMM control protein annotation, biochemical, small-molecule microarray, 635 nm fluorescence (AID 1128).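 Further: score merges feature fluorescence with signal-to-noise for each printed compound spot.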 To be noted: anti-His Alexa647 antibody binding, higher = more signal.
As to `CC(C)(C)N1CC=CC23O[C@@H]4C=CCCOC(=O)C4[C@H]2C(=O)N(CCCCCCO)[C@@H]3C1=O` (stereo partly specified), the composite z-score was found to be 0.129.
The value for `O=C1C=C(c2ccccc2)C(=O)C2=C1CC([C@H]1Oc3ccccc3S(=O)(=O)N3CCC[C@@H]13)=CC2` was -0.105; that for `O=C(NCc1ccc(F)cc1)[C@H]1C[C@H]2C(=O)N3CCC[C@H]3C(=O)N2[C@H]1c1ccc(O)cc1` was -0.279; that for `CC(=O)c1ccc(C(O)C2C=CC3C(=O)N(c4ccccc4)C(=O)C3N2Nc2ccc(C(C)C)cc2)cc1` (stereo unspecified) was 0.779.
With `CCCCC(O)C1C=CC2C(=O)N(c3ccccc3)C(=O)C2N1Nc1ccc([N+](=O)[O-])cc1` (stereo unspecified) the figure was 0.709; with `O=C1[C@@H]2[C@@H](CC(COc3ccccc3)=C([C@H](O)CCc3ccccc3)[C@@H]2CO)C(=O)N1Cc1ccccc1`, 1.71; with `COC(=O)[C@@]1(Cc2ccc(F)cc2)[C@H]2c3cc(C(=O)N(C)C)n(C)c3C[C@H]2CN1C(=O)c1ccccc1`, 2.58.
The value for `C[N+](C)(C)CCCC[C@@H]1NC(=O)[C@H]2C[C@@H](C(=O)NCCCCCNC(=O)CS)[C@@H](c3cccc(OCCO)c3)N2C1=O` was 1.38; that for `COC(=O)C[C@H]1O[C@@]2(C[C@@H]1[Si](C)(C)C)C(=O)N(C)c1ccccc12` was 0.324; that for `C=CCOC(=O)[C@H]1[C@@H]2C(=O)O[C@@H](c3ccccc3)[C@@H](c3ccccc3)N2[C@@H](c2ccc(OCCOC(=O)[C@@H]3C[C@@H]4C(=O)N[C@@H](CCCC[N+](C)(C)C)C(=O)N4[C@@H]3c3ccc(O)cc3)cc2)[C@]12C(=O)Nc1ccc(I)cc12` was 1.08.
`C=CC[C@@]1(C(=O)OC)N=C(c2ccc(OCCCO)cc2)O[C@@H]1c1ccccc1N=[N+]=[N-]` gave a composite z-score of 2.37.
The value for `C=CC[C@@]1(C(=O)N(C)C)N=C(c2ccc(OCCCO)cc2)O[C@@H]1c1ccccc1CN=[N+]=[N-]` was 2.69; that for `CCCCCC1=C2CNC(CC(C)C)(C(=O)OC)C=C2C(C)C1=O` (stereo unspecified) was 0.654.
Compound `COc1ccc(C(O)C2C=CC3C(=O)NC(=O)C3N2Nc2ccc(Cl)cc2Cl)c2ccccc12` (stereo unspecified) had a composite z-score of 1.54.
With `CCOC(=O)C[C@H]1[C@H](OC(=O)Cc2ccc3c(c2)OCO3)[C@@H](NC(=O)c2ccc3ccccc3n2)c2cc(OCCCO)ccc2N1C(=O)Cc1ccc(OC)cc1` the figure was 0.337; with `CCCCC(O)C1C=CC2C(=O)N(c3ccccc3)C(=O)C2N1Nc1ccccc1` (stereo unspecified), 0.781.
The value for `COc1ccc([Si](C)(C)[C@@H]2[C@@H](CC(=O)N3CCC[C@H]3CO)O[C@]3(C(=O)N(Cc4ccc(N5CCOC5=O)cc4)c4ccccc43)[C@H]2C)cc1` was 1.02; that for `CC(C)NC(=O)[C@@]1(c2ccc([N+](=O)[O-])cc2)CC(=O)N(CC23CC4CC(CC(C4)C2)C3)[C@@H]1c1ccc(CO)cc1` was 0.999.
With `C=C(CCCC)/C(=C/C[C@H](OC(C)=O)c1cccc(OCCO)c1)c1cnc2ccccc2c1` the figure was -0.966.
On to `COCCOC(=O)N1C(=O)[C@@]2(c3cc(C#CCCO)ccc31)[C@H](c1ccc(OCCO)cc1)N1[C@H](c3ccccc3)[C@H](c3ccccc3)OC(=O)[C@H]1[C@@H]2C(=O)N1CCCCCCC1`, for which the composite z-score was found to be 0.939.
The value for `COc1ccc([Si](C)(C)[C@@H]2[C@@H](CC(=O)N(CCO)Cc3ccccc3)O[C@]3(C(=O)N(Cc4ccc(N5C(=O)c6cccc7cccc5c67)cc4)c4ccccc43)[C@H]2C)cc1` was 2.39.
The value for `CCOC(=O)C1=CC[C@@H](c2ccc(OC)cc2)N(S(=O)(=O)c2ccc(C)cc2)[C@H]1CC` was 1.17; that for `CN1C(=O)C2C(C1=O)C1C=C(c3ccc(CO)cc3)C2C(C2CC2)N1C` (stereo unspecified) was 0.958.
In the case of `C=C(CCCC)C(=O)CC[C@@H](OC(=O)c1ccccc1-c1ccccc1C(=O)O)c1ccccc1OCCO`, the composite z-score came out at 0.397.
On to `C=C1C(=O)C=C2CN(C(=O)c3ccccc3)[C@@](Cc3ccc(OC)cc3)(C(=O)OC)[C@@H]12`, for which the composite z-score came to 1.07.
The value for `COC(=O)[C@@]1(Cc2ccc(F)cc2)[C@H]2c3cc(C(=O)N4CCCC4)n(CCc4ccccn4)c3C[C@H]2CN1C(=O)c1ccccc1` was 0.272.
